BAZ2B inh: inhibitors of human BAZ2B bromodomain; AID 504333; hit rate 4.4% among 360,000; Potency, µM (top dose mostly 114 µM), for the others: at the top dose activity change, negative = inhibition, usual class: inhibitors; AlphaScreen BAZ2B-H3K14Ac peptide displacement; also: % is scaled to controls: 0 for no effect and ±100 for the full control effect; nearly all actives have a fitted effect of over 60% in size
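Inhibition is scored as reduced AlphaScreen emission. The BAZ2B/b-H3(5-23)K14Ac complex (50 nM each) in PBS pH 7.4, 0.01% Tween-20 meets compound (up to 110 uM) for 30 min at RT before bead addition.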
L3MBTL1 block: inhibitors of human L3MBTL1; Q9Y468; AlphaScreen L3MBTL1–H3K9me1 peptide binding; Potency, µM (doses to about 57.1 µM), without a hit: at the top dose activity, negative = inhibition, most hits filed as inhibitors; hit rate 0.66% among 230,000; AID 485360; also: % is scaled to controls: 0 for no effect and ±100 for the full control effect; nearly all actives have a fitted effect of over 60% in size
Target sequence (Q9Y468 whole entry, looked up): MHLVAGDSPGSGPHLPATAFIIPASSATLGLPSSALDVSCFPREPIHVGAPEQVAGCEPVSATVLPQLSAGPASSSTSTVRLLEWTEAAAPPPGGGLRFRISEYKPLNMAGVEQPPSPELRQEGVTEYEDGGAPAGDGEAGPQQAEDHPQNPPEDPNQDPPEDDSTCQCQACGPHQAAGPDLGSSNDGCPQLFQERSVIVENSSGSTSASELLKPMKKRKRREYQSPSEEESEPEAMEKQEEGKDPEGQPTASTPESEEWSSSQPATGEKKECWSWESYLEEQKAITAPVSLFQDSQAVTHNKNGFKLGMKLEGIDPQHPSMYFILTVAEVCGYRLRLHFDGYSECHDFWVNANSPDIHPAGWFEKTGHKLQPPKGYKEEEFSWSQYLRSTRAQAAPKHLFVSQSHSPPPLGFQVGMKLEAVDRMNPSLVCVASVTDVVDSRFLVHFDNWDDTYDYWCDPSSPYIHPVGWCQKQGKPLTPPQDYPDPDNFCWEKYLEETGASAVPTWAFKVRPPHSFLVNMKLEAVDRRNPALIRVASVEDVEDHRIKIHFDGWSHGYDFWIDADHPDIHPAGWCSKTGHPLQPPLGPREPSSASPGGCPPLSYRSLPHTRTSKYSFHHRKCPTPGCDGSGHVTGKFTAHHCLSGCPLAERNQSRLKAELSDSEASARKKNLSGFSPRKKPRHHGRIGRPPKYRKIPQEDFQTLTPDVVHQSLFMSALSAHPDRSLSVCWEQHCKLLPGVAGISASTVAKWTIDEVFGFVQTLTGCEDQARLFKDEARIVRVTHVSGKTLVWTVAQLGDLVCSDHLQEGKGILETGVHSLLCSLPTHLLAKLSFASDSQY
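AlphaScreen assay: L3MBTL1 (50 nM final) was preincubated 30 min at room temperature with biotinylated H3(1-15)K9me1 peptide (75 nM final), then 30 min with library compounds; streptavidin donor and nickel chelate acceptor beads (10 ug/mL final) added, 30 min dark.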
JMJD2A Tudor: blocks the human JMJD2A Tudor domain; AlphaScreen JMJD2A-Tudor / H3K4me3 peptide binding; Potency, µM (top dose mostly 114 µM), inactives show at the highest dose activity change, negative = inhibition, hits mostly inhibitors; hit rate 4.4% among 390,000; also: % is scaled to controls: 0 for no effect and ±100 for the full control effect; nearly all actives have a fitted effect of over 50% in size
HP1b chromo inh: inhibitors of HP1-beta chromodomain binding to methylated histone tails | AlphaScreen HP1-beta / biotin-H3K9me3 peptide binding | AID 540317 | hit rate 0.56% among 390,000 | Potency, µM (highest dose often 114 µM), for the others: at the top dose activity change, negative = inhibition, most hits filed as inhibitors | P83916; also: nearly all actives have a fitted effect of over 70% in size
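HP1-beta protein (50 nM final) preincubated 30 min at room temperature with biotinylated H3(1-18)K9me3 peptide (50 nM) in PBS pH 7.4, 0.01% Tween-20, then compound added for 30 min. AlphaScreen streptavidin donor/nickel chelate acceptor beads (10 ug/mL final), 30 min dark, luminescence read.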
G9a block: blocks human histone lysine methyltransferase G9a; Q96KQ7; G9a H3K9 monomethylation, AlphaScreen, 2 h; Potency, µM (highest dose often 102 µM), for the others: at the top dose activity, negative = inhibition, hits mostly inhibitors; hit rate 8.8% among 350,000; AID 504332; also: % is scaled to controls: 0 for no effect and ±100 for the full control effect; nearly all actives have a fitted effect of over 75% in size
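G9a (20 nM) was preincubated 15 min with compound, then reacted 2 h at room temperature with 500 nM biotin-H3K9 peptide and 20 µM SAM. Monomethyl-H3K9 detected by AlphaScreen using anti-H3K9me1 antibody.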
GLS inh: glutaminase GLS (human) inhibition; O94925; GLS enzymatic activity, qHTS titration; Potency, µM (top dose mostly 45.5 µM), for inactives: at the highest dose activity change, negative = inhibition, hits mostly inhibitors; hit rate 0.21% among 410,000; AID 624170; also: % is scaled to controls: 0 for no effect and ±100 for the full control effect
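Enzyme dispensed in phosphate buffer (45 mM, pH 8.2, 0.02% Tween-20), compounds pinned in, then 1 mM L-glutamine solution and the glutamate oxidase–HRP–Amplex Red mix added; fluorescence read immediately and again after 30 min at room temperature.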
Numbers without * were called inactive; ? = inconclusive; · = not tested or not shown; [ ] = dose if it differs, or a comment. In the library only some 10% were active in any assay of this set; here they are far more common. Calls follow the shape of the dose curve; as a rule, active = well fitted curve in the direction sought with a large enough effect; inconclusive = small, poorly fitted or top-dose-only effect, or another doubt; inactive = no such curve, though single readings can be large; an effect the other way counts as inactive or inconclusive. Potency is read from the fitted curve at half-maximal effect.

SMILES | BAZ2B inh | L3MBTL1 block | JMJD2A Tudor | HP1b chromo inh | G9a block | GLS inh
Cc1cc(C)c(C#N)c(OCC(=O)c2ccc(Br)cc2)n1 | 10% | 24% | 12% | 45% | · | -2%
O=C(O)c1ccc(Cl)c(NC(=S)NC(=O)c2cccc(COc3ccccc3)c2)c1 | 50µM* | · | ? | ? | -1% | -29%
CCc1ccc(N(C(=O)c2csnn2)C(C(=O)NC(C)(C)C)c2ccncc2)cc1 (stereo not given) | 5% | 5% | -12% | 31% | · | -5%
CN1CCc2c(sc3nc(NN)n(-c4ccc(Cl)cc4)c(=O)c23)C1 | ? | · | ? | 3% | 45µM* | -4%
COc1ccc(/C=C\c2onc(C)c2S(=O)(=O)N2CCC(C(=O)Nc3ccc(F)cc3F)CC2)cc1 | · | · | -7% | 23% | 0%[59 µM] | -8%
Cc1cccc(CCNC(=O)C2CCC(CNS(=O)(=O)c3c(C)cc(C)cc3C)CC2)c1 (stereo not given) | 6% | · | -6% | 12% | -2%[59 µM] | -2%
CC(C)CC(NS(=O)(=O)OCC(Cl)(Cl)Cl)c1ccccc1 (stereo not given) | 4% | 16% | 40µM* | -9% | -16% | ?
O=c1c(-c2cc(F)cc(F)c2)nc2cnc(N3CCNCC3)nc2n1Cc1cccs1 | · | · | · | · | 9%[12.7 µM] | ·
CC(C)(C)OC(=O)N1CCC(c2cc(=O)n3[nH]cc(C(=O)Nc4ccc(F)c(Cl)c4)c3n2)CC1 | -2% | 0% | -18% | 9%[57 µM] | -42% | ?
Cc1cnc(CNc2ncncc2-c2cccc(NS(C)(=O)=O)c2)cn1 | · | · | · | · | 9%[0.501 µM] | ·
O=C(O)c1ccc(S(=O)(=O)c2ccc([N+](=O)[O-])cc2[N+](=O)[O-])cc1 | -15% | · | -19% | 67% | 25µM* | 1%
NC(=S)Nc1cccc2cccnc12 | ? | 4% | -31% | 10% | 22%[2.33 µM] | 12%
O=C(NC1CCCCC1)c1ccc2c(c1)N(Cc1cccc(Cl)c1)C(=O)c1ccccc1S2=O (stereo not given) | -1% | · | -11% | 31% | -6%[59 µM] | -5%
O=C(NCCc1nc2ccccc2n1CCCOc1ccccc1)C1CCCCC1 | · | · | -11%[57.1 µM] | 24%[57 µM] | · | ·
COc1cc(C(CCN2CCCCC2)c2c(OC)cc(OC)c3c2OC(=O)CC3c2ccc(N(C)C)cc2)cc(OC)c1OC (stereo not given) | · | · | 40µM* | ? | · | ·
Cc1ccsc1/C=N/n1c(-c2ccccn2)n[nH]c1=S | 8.9µM* | 32µM* | 3.2µM* | 32% | 2.2µM* | ?
O=C(c1cccc(S(=O)(=O)N2CCOCC2)c1)N(Cc1nnc(-c2ccccc2Cl)o1)C1CC1 | -4% | -2% | -19% | -3% | 50µM* | 0%
CC(=O)Nc1ccc(S(=O)(=O)Nc2cccn(Cc3ccc(C)cc3)c2=O)cc1 | -8% | 1% | -29% | 4% | 3% | 1%
CC(C)NC(=O)c1sc(=S)n2c1[nH]c(=O)c1ccc(C(=O)NCCc3ccc(Cl)cc3)cc12 | -24% | · | 35µM* | -21%[57 µM] | 45µM* | ?
CCc1ccc(OCC(=O)c2c(O)c3ccccc3oc2=O)cc1 | ? | 8% | -11% | 27% | 45µM* | 15%
COc1cccc(-c2ccnc3c(-c4ccc(F)cc4)c(C)nn23)c1 | -5% | · | -9% | 54% | 6%[59 µM] | -3%
COc1ccc(Cl)cc1Nc1nnc(-c2ccncc2)s1 | ? | · | ? | 103% | -13% | 1%
CC1CN(C(=S)NC(=O)c2ccc(Cl)cc2)CC(C)O1 (stereo not given) | -21% | · | -17% | 24% | 45µM* | 19%
COc1ccc(C2NC(=O)N(C)C3=C2C(=O)N(c2cccc(C(=O)O)c2)C3)cc1 (stereo not given) | -11% | · | ? | 19% | -27%[59 µM] | -1%
N#Cc1ccc(NS(=O)(=O)c2ccc3c(c2)CCC(=O)N3)cc1 | · | · | 79µM* | · | · | ·
SMILES | BAZ2B inh | L3MBTL1 block | JMJD2A Tudor | HP1b chromo inh | G9a block | GLS inh
CCn1c(SCC(=O)N2CCOCC2)nc2sc3c(c2c1=O)CCCC3 | 3% | 4% | -7% | 28% | ? | -16%
CS(=O)(=O)c1ccc(C(=O)OCC(=O)N2CCc3ccccc32)cc1[N+](=O)[O-] | · | · | -30% | 14% | · | ·
O=C(c1ccco1)N1CCN(C2CN(C3CCCC3)S(=O)(=O)C2)CC1 (stereo not given) | · | · | · | · | · | 3%
Cc1cccc(C(=O)n2c(=S)nc3cc(C)ccn32)c1 | -40% | -17% | 40µM* | -15% | 7.9µM* | -2%
N#C/C(=C\c1ccc(Br)cc1)c1nc(-c2cc3cc(Br)ccc3oc2=O)cs1 | -6% | · | -17% | 5% | -10%[59 µM] | 9%
CCc1cc(SC#N)cc(C)c1NC(=O)CCl | -24% | -8% | -5% | 47% | 40µM* | 10%
O=Cc1coc2ccc3ccccc3c2c1=O | -5% | -9% | ? | -21% | 50µM* | ?
COc1cc(/C=N/NC(=O)Cc2ccccc2)cc([N+](=O)[O-])c1O | -34% | -1% | -17% | 13% | · | 27%
CCOc1ccc(C(=O)Nc2cccc(-c3nc4cccnc4s3)c2C)cc1OCC | -13% | · | -18% | 33% | ? | -7%
CCN1C(=O)/C(=C2/C=CC=CN2C)OC1=S | -2% | -4% | -18% | -6% | 45µM* | -1%
CCc1c(C)sc(NC(=O)c2cc(C)no2)c1C#N | ? | · | -18% | -17% | 13µM* | 7%
Cc1ccc(NC(=O)c2nnn(CC(=O)Nc3ccc(C)c(Cl)c3)c2N)c(C)c1 | 11%[57.1 µM] | · | -11% | 44% | 7%[59 µM] | 8%
Cc1ccn2cc(-c3ccc(NS(=O)(=O)c4ccccc4)cc3)nc2c1 | -38% | -2% | -11% | 7% | ? | 12%
CN1CCN(c2oc(-c3ccc(OCc4ccc(Cl)cc4)cc3)nc2C#N)CC1 | · | · | -18% | 20% | · | ·
CCc1nnc(NC(=O)c2cc(Cl)ccn2)s1 | 20µM* | · | 16µM* | 51% | 79µM* | -19%
Cc1cc(Cl)ccc1OCC(=O)Nc1c(Cl)ccc2nsnc12 | -14% | · | 3% | 21% | -36%[59 µM] | -15%
Cc1oc(C)c2c(=O)cc(-c3ccc4c(c3)OCO4)cc(OC(=O)c3ccccc3Cl)c12 | 45µM* | · | 63µM* | -4% | ? | 0%
CCN1Cc2c(/C=C/c3ccccc3)nc3ccc(OC)cc3c2N(c2cccc(Cl)c2)C1 | ? | -25% | -26% | 36% | 13µM* | -13%
Cc1ccc(C(=O)C2=C(O)C(=O)N(Cc3cccnc3)C2c2ccc(N(C)C)cc2)o1 (stereo not given) | -33% | · | -30% | 7% | 35µM* | -4%
O=C(NCCS(=O)(=O)NCc1ccccn1)c1ccccc1 | 4% | -8% | 2.8µM* | -2% | 61% | 4%
